# In the GenesisPotency data set:
# Out of some 65,000 compounds screened, about 45 (0.07%) were called active. The call rests on the fitted dose curve. The full list was thinned out, with actives kept by preference.
# Tested on: T1, 
# T1 sequence (whole entry): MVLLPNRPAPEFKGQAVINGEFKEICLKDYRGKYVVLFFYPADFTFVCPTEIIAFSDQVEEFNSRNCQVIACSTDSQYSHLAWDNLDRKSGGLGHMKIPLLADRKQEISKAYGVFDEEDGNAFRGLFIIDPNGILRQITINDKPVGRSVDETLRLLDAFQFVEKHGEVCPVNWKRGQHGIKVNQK
# Test: Schistosoma Mansoni Peroxiredoxins (Prx2)
row,Compound,outcome
1,COc1ccc(S(=O)(=O)N(Cc2cc3ccc(OC)cc3[nH]c2=O)CC2COCCO2)cc1 (stereo not given),active
2,O=C(/N=C1\NC(=O)C(F)(C(F)(F)F)S1)NC1CCCCC1 (stereo not given),active
3,Cc1cc(C)c2cc(CN(CC3CCCO3)S(=O)(=O)c3ccc4c(c3)OCCO4)c(=O)[nH]c2c1 (stereo not given),active
4,CN(C)c1oc(-c2ccccc2Cl)nc1C#N,active
5,CC(=O)Oc1cc(OC(C)=O)c2c(C)cc(=O)oc2c1,active
6,COC(=O)Cc1c(C)c2ccc(OC(=O)c3ccco3)cc2oc1=O,active
7,O=C1c2ccccc2C(=O)N1CCCCn1c(=O)oc2ccccc21,inactive
8,CCC(=O)Oc1ccc2c(C)c(Cl)c(=O)oc2c1,active
9,CCc1nc(OCCN(CC)CC)c2oc3ccccc3c2n1.Cl,inactive
10,c1ccc(Cc2nn3c(C4COc5ccccc5O4)nnc3s2)cc1 (stereo not given),inactive
